TEAD-YAP block: TEAD-YAP interaction inhibition, primary screen, TEAD-YAP interaction inhibitor project, luminescence, HEK-TIYL cells; TEAD-Gal4/YAP UAS-luciferase luminescence; inhibition, % at 9.12 µM; actives 1.4% (n = 640,000); in the data active = inhibition above about 32%;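 note: 0% = median of test compound wells and 100% = reference inhibitor wells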
GPR151 activ: activators of human GPR151, primary screen, cell-based, PathHunter beta-arrestin, luminescence; G-protein coupled receptor 151 (Homo sapiens), Q8TDV0; PathHunter beta-arrestin GPR151 cells; activation, % at 11.2 µM; actives 1% (n = 650,000); AID 1508602, 2020; in the data active = activation above about 4.9%;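 note: 0% = median of compound wells and 100% = cells with positive control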
Target sequence (Q8TDV0 whole entry, looked up): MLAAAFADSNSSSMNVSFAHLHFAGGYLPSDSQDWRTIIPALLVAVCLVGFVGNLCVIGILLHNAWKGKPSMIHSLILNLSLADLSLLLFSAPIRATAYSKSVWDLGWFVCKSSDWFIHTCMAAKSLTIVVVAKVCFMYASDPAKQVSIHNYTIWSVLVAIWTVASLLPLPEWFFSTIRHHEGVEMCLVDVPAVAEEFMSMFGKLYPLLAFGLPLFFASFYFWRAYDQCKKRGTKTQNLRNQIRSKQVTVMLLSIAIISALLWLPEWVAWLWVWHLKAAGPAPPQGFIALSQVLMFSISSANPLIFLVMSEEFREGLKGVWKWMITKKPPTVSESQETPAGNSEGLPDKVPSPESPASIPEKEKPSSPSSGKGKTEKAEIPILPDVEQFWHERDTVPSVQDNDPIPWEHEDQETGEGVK
MITF primary: MITF inhibitors, primary screen, biochemical, AlphaScreen, human; Microphthalmia-associated transcription factor (Homo sapiens), O75030; actives 0.91% (n = 650,000); inhibition, % at 2.6 µM; AlphaScreen MITF homodimerization, bead proximity signal; in the data active = inhibition above about 50%;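 note: 0% = vehicle wells with protein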
FBW7 act: FBW7 E3 ligase activators, primary screen, biochemical, AlphaScreen, human; F-box/WD repeat-containing protein 7 (Homo sapiens), Q969H0; AlphaScreen FBW7–phospho-cyclin E peptide binding, activator screen; normalized activity (activation), % at 26.1 µM; actives 0.13% (n = 650,000); AID 1259310, 2017; in the data active = normalized activity above about 1.9%;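 note: purified mutant Fbw7 with reduced substrate affinity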
The depositor's hits bear a star; ! = repeats disagree. Only some compounds are listed: those with a hit (about 3.5% of all), similar ones and a draw of the others.

SMILES	TEAD-YAP block	GPR151 activ	MITF primary	FBW7 act
COc1ccc(CN2CCN(C3CCN(Cc4ccccc4)CC3)CC2)cc1OC	0	0	21	0
COc1cccc(-n2cc(-c3cc4ccccc4oc3=O)[nH]c2=S)c1	95*	-8	1	0
O=C(Cc1ccc(Br)cc1)Nc1ccccc1C(=O)O	-37	-7	12	0
CCOc1ccc(N2C(=O)CC(NCCc3cccc(OC)c3)C2=O)cc1 (stereo not given)	-2	4	3	0
COc1ccccc1-n1c(SC)nc(O)cc1=O	6	0	2	3.9*
COc1ccc(C2CC(=O)C3=C(C2)NC(C)=C(C(=O)OCc2ccccc2)C3c2ccc(OC)c(Br)c2)cc1 (stereo not given)	48*	-1	-12	1
O=C1CN=C(Nc2ccccc2Cl)N1Cc1ccc(F)cc1	3	2	-1	0
COc1ccccc1N(CC(=O)NC1CCCCCC1)S(=O)(=O)c1ccccc1	-5	2	-19	0
Cc1ccc(C(C)C)c(OCC(=O)Nc2ccc(C(=O)Nc3cccc4ccccc34)cc2)c1	60*	1	12	0
Cc1cc(-c2ccccc2)n(-c2cc(Nc3cccc(F)c3)ncn2)n1	-10	2	1	0
CCCN(CCC)C1=CC(=[N+]2CCCC2)CC(C)(C)C1	69*	1	-10	0
Nc1nc(NCc2cccc(C(F)(F)F)c2)cc(-c2csc3ccccc23)n1	53*	-1	9	0
CC(=O)Nc1ccc(NC(=O)CCc2c[nH]c3ccccc23)cc1	-9	1	4	0
CCSCCOC(=O)C1=C(C)NC2=C(C(=O)C(C(=O)OC)C(C)C2)C1c1cccc([N+](=O)[O-])c1 (stereo not given)	11	2	17	1
CC(=O)NCC1CCCN(c2nc3nonc3nc2N2CCCCCC2)C1 (stereo not given)	5	-1	-9	0
CC(=O)NC(c1ccc(Cl)cc1Cl)c1cc([N+](=O)[O-])c2cccnc2c1O (stereo not given)	31	1	58*	-2
O=C(O)c1ccc(NCC(O)CCl)cc1 (stereo not given)	-5	2	-10	0
CC(=O)c1ccc(NC(=O)Nc2cccc(C(=O)O)c2)cc1	51*	4	-1	0
O=C(COc1ccccc1-c1ccccc1)NN=C1CCCC1	61*	2	5	0
O=C(c1sccc1-n1cccc1)N1CCCC1	12	0	5	0
O=c1c2c3c(sc2n2cnnc2n1Cc1ccccc1)CCCC3	-5	0	18	1.9*
CCCOC(=O)c1cccc(NC(=O)COc2ccccc2Cl)c1	45*	-2	4	0
CCCn1c(SCC(=O)NCC(C)C)nnc1-c1ccccn1	-5	2	0	0
CCc1cc(=O)[nH]c(-n2nc(C)cc2NC(=O)CC2CCCC2)n1	58*	-2	32	0
COc1ccc(N(CN2C(=O)c3ccc([N+](=O)[O-])cc3C2=O)C(=O)c2ccccc2)cc1	-35	-3	13	0
SMILES	TEAD-YAP block	GPR151 activ	MITF primary	FBW7 act
O=C(O)c1ccccc1-c1ccccc1C(=O)Nc1ccccc1	5	2	22	0
COc1ccccc1/C=C(/C(=O)OCC(N)=O)c1ccccc1	7	0	-1	0
O=[N+]([O-])c1ccc(C2NCCCN2Cc2ccccc2)cc1 (stereo not given)	4	1	3	0
CCOCCn1cnc2sc(C(=O)Nc3nc4ccccc4s3)c(C)c2c1=O	49*	-2	-6	0
Cc1ccc2c(c1)cc(CN(Cc1ccco1)C(=O)N(C)C)c1nnnn12	4	0	4	0
COc1cnc(-c2ccccn2)nc1-c1ccccc1	40*	3	18	-1
COc1ccccc1Cn1nccc1N	2	2	8	0
O=C(O)c1ccc(NS(=O)(=O)c2ccc(Br)s2)cc1	7	0	-1	0
COc1cccc(/C=N\NC(=O)c2c(C)nc3cc(C)ccn23)c1O	78*	-1	50	-1
COc1ccc(NC(=O)c2ccc(NC(=O)c3ccc(NC(=O)c4cccc(C)c4)cc3)cc2)cc1	2	2	-2	0
CC(C)(C)C(=O)Nc1nc(-c2ccc(Cl)s2)cs1	-32	-1	-12	0
CCOC(=O)c1c(NC(=O)c2ccc(S(=O)(=O)N3CC(C)CC(C)C3)cc2)sc2c1CC(C)(C)NC2(C)C (stereo not given)	-5	-1	-6	0
CCOc1ccccc1-c1cc(C(=O)N/N=C(/C)c2cccc(O)c2)[nH]n1	52*	0	9	1
O=C(NCCc1ccccc1)c1ccccc1Cl	33*	-4	3	0
COc1cc(Nc2nc(Nc3cnccn3)nc3c2ncn3C(C)C)cc(OC)c1OC	47*	2	5	0
O=C(N/N=C/c1cccc([N+](=O)[O-])c1O)c1cccs1	-46	1	73*	-1
Cc1[nH]n(-c2ccccc2)c(=O)c1C(N)=NC(=O)c1ccccc1	11	1	-8	0
O=C(Cc1cn(-c2ccc(N3CCOCC3)nn2)c2ccccc12)NCCCN1CCCC1=O	-8	-1	-5	0
O=C(N/N=C/c1ccc(O)cc1O)c1ccc(Br)cc1	42*	-1	37	0
CCOC(=O)c1[nH]c(C)c(C(=O)OCC(=O)Nc2sccc2C(N)=O)c1C	32*	2	-6	0
COc1cc(OC)c(OC)cc1/C=N\NC(=O)c1cc(O)c(O)c(O)c1	-2	1	66*	0
CCCCc1ccc(-c2nc(Nc3cc(Oc4ccccc4)cc([N+](=O)[O-])c3)c3ccccc3n2)cc1	50*	4	-12	0
CCOC(=O)c1cc(Sc2ccc(O)c(C(=O)OCC)c2)ccc1O	6	-1	18	0
COc1ccccc1C(=O)N1CCN(c2cccc(C)c2C)CC1	47*	0	-4	0
COc1ccc(C(=O)Oc2ccc(C=C3C(=O)NC(=O)NC3=O)cc2OC)cc1	8	-2	9	-1
SMILES	TEAD-YAP block	GPR151 activ	MITF primary	FBW7 act
COc1cccc(/C=N/Nc2ccc(C(=O)O)cc2)c1O	84*	-6	-15	0
COc1ccc2c(c1)CC/C(=C\c1cccn1C)C2=O	46*	-7	15	0
Cc1ccc(-n2ncc3c(SCC(N)=O)ncnc32)c(C)c1	-6	0	11	0
Nc1ccnc(NCc2ccccc2)c1	32*	0	-6	0
CC1(C)CC(OC(=O)CCN2CCCCC2)CC(C)(C)N1	-5	2	-4	0
Cc1cnc(N2CCCC2CO)nc1NCCN1CCOCC1 (stereo not given)	-7	-2	-13	0
